FBW7 act – FBW7 E3 ligase activators, primary screen, biochemical, AlphaScreen, human. actives 0.13% (n = 650,000). normalized activity (activation), % at 26.1 µM. AID 1259310, 2017. AlphaScreen FBW7–phospho-cyclin E peptide binding, activator screen; in the data active = normalized activity above about 1.9%;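 note: purified mutant Fbw7 with reduced substrate affinity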
GPR151 ag – activators of human GPR151, primary screen, cell-based, PathHunter beta-arrestin, luminescence. G-protein coupled receptor 151 (Homo sapiens), Q8TDV0. PathHunter beta-arrestin GPR151 cells. activation, % at 11.2 µM. actives 1% (n = 650,000). AID 1508602, 2020; in the data active = activation above about 4.9%
MITF inh – MITF inhibitors, primary screen, biochemical, AlphaScreen, human; AlphaScreen MITF homodimerization, bead proximity signal; actives 0.91% (n = 650,000); inhibition, % at 2.6 µM; in the data active = inhibition above about 50%
Target sequence (O75030 whole entry, looked up): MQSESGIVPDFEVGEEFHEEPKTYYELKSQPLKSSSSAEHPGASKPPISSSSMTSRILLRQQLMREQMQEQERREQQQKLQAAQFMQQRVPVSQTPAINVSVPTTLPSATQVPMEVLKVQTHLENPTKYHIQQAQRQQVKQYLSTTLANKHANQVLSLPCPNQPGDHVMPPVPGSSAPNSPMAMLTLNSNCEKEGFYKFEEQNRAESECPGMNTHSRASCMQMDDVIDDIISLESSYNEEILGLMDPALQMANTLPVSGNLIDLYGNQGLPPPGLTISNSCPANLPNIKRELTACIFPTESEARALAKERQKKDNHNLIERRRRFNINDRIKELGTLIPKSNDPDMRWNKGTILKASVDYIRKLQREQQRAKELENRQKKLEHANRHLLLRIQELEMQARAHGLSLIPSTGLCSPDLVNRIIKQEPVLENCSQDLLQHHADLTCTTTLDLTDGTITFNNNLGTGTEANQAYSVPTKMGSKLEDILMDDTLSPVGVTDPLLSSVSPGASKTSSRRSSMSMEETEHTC
TEAD-YAP inh – TEAD-YAP interaction inhibition, primary screen, TEAD-YAP interaction inhibitor project, luminescence, HEK-TIYL cells; TEAD-Gal4/YAP UAS-luciferase luminescence; AID 1259422, 2018; inhibition, % at 9.12 µM; actives 1.4% (n = 640,000); in the data active = inhibition above about 32%
MITF confirm – MITF inhibitors, retest of hits, confirmation, biochemical, AlphaScreen, triplicate | AID 1259372, 2018 | AlphaScreen MITF homodimerization, biotin/His-MITF beads | shares compounds with MITF inh | inhibition, % at 2.6 µM | actives 16% (n = 4,700);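 active = inhibition above a cutoff derived from the DMSO control wells, cut at about 28% in these data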;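 note: inhibitors lower the bead chemiluminescence by keeping MITF from dimerizing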
AlphaScreen DR – AlphaScreen optical interference compounds, dose response, counter-screen, biochemical, HTS. shares compounds with MITF inh. AlphaScreen optical interference counterscreen, cell-free. IC50, µM. actives 6% (n = 480). AID 1259373, 2018; call rule not given here
AlphaScreen intf2 – AlphaScreen optical interference compounds, counter-screen for MITF inhibitor project, biochemical, triplicate. shares compounds with MITF inh. LysRS AlphaScreen counterscreen, signal interference. inhibition, % at 2.6 µM. actives 7.6% (n = 4,700). AID 1259376, 2018;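 active = inhibition above a cutoff derived from the DMSO control wells, cut at about 30% in these data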
Of the large screens only hits and unclear results are named; the others gave an inactive call (follow-up assays come after a bar, where shown); ! = not active in a repeat. Hits are enriched below; roughly 3.5% of the tested compounds scored in any of these assays.

CCNC(=O)N1CCN(Cc2ccccc2)CC1C(=O)NCc1ccccc1 (stereo not given)	none
O=C1N[C@@H](Cc2ccc(Cl)cc2)C(=O)N2C[C@@H](NCc3cc(F)ccc3F)C[C@@H]12	none
N#Cc1ccc(/C=C(\C(=O)C(=O)O)c2ccc3ccccc3n2)cc1	none
CC(=O)c1c(C)[nH]c(C(=O)OCC(=O)Nc2ccc(C)cc2[N+](=O)[O-])c1C	none
Cc1ccc(C(=O)Nc2ccccc2NC(=O)c2ccc(C)o2)o1	none
O=C(NCc1n[nH]c(=S)n1-c1cccc(Cl)c1)c1cccc(F)c1	none
CSc1ccccc1C(=O)NCc1ccc2c(c1)OCO2	none
O=[N+]([O-])c1ccccc1CN1CCC(N2CCN(c3ccccc3)CC2)CC1	MITF inh 82.8 | MITF confirm inactive | AlphaScreen intf2 inactive
O=C(/C=C/c1ccco1)NC(=S)Nc1cc(C(=O)O)ccc1Cl	MITF inh 63.4 | MITF confirm 68.7 | AlphaScreen DR inactive | AlphaScreen intf2 inactive
O=S1(=O)CC(OS(=O)(=O)c2ccccc2)C(OS(=O)(=O)c2ccccc2)C1 (stereo not given)	MITF inh 71 | MITF confirm inactive | AlphaScreen intf2 inactive
CN(C)CCS(=O)c1cc(-c2cn[nH]c2)ccc1NC(=O)[C@H]1Cc2cc(F)ccc2CN1 (stereo not given in full)	MITF inh 56! | MITF confirm 72 | AlphaScreen DR inactive | AlphaScreen intf2 inactive
COc1ccc(CN2CCN(C(=O)c3ccccc3)CC2)c(OC)c1	MITF inh 60 | MITF confirm inactive | AlphaScreen intf2 inactive
Cc1ccc(Cl)cc1NC(=O)CN(Cc1ccccc1)S(=O)(=O)c1ccccc1	none
CC(NC(=O)c1ccc(F)cc1)c1ccc2c(c1)OCCO2 (stereo not given)	none
CC[C@@H](C)[C@H](NS(=O)(=O)c1ccc(Br)cc1)C(=O)O	none
O=C(NCCc1ccc(O)cc1)c1cnc(-c2ccccc2)s1	none
O=C1CC(N2CCN(c3ccc(Cl)cc3)CC2)C(=O)N1CCc1ccccc1 (stereo not given)	MITF inh 53 | MITF confirm inactive | AlphaScreen intf2 inactive
CCOC(=O)c1cc2occc2n1CC(=O)N1CC(C)CC(C)C1 (stereo not given)	none
O=C(CSc1nc2[nH]ncc2c(=O)n1-c1ccccc1)Nc1ccc(C(F)(F)F)cc1	none
Cc1cc(Cl)ccc1NC(=O)c1cc2c(=O)oc3ccccc3c2s1	none
Cc1ccc(-n2nnn(C3CC(=O)C4OCC3O4)c2=S)cc1Cl (stereo not given)	none
COc1ccccc1CN1CCN(C(=O)c2ccccc2)CC1	MITF inh 60 | MITF confirm inactive | AlphaScreen intf2 inactive
O=C(NCCO)c1cccc(-c2cccs2)c1	MITF inh 59 | MITF confirm 59 | AlphaScreen DR inactive | AlphaScreen intf2 inactive
O=C(NCc1ccccc1)C1C2C=CC3(CN(Cc4ccccc4)C(=O)C13)O2 (stereo not given)	none
CCOC(=O)C1CCCN(CC(=O)c2ccc(F)cc2)C1 (stereo not given)	MITF inh 69 | MITF confirm inactive | AlphaScreen intf2 inactive
CCC(C)c1ccccc1OCCCCN1CCNCC1 (stereo not given)	MITF inh 70.0 | MITF confirm inactive | AlphaScreen intf2 inactive
CC1(C(=O)N/N=C/c2cccnc2)CC1(Cl)Cl (stereo not given)	MITF inh 59.5 | MITF confirm inactive | AlphaScreen intf2 inactive
COc1ccc(OC)c(CN2CCCC(C(=O)N3CCCCCC3)C2)c1 (stereo not given)	MITF inh 93.2 | MITF confirm inactive | AlphaScreen intf2 inactive
CCN1CCN(CC(=O)N/N=C/c2ccc(C(C)C)cc2)CC1	MITF inh 51.8 | MITF confirm inactive | AlphaScreen intf2 inactive
CC(C)CCC1=NN(C(=O)Cc2ccccc2)C(O)(C(F)(F)F)C1 (stereo not given)	none
Cc1nn(S(=O)(=O)c2ccccc2[N+](=O)[O-])c(C)c1Sc1ccc(Cl)cc1	none
CC(=O)c1ccccc1-c1ccc2c(-c3ccc(N4CCNCC4)cc3)[nH]nc2n1	none
O=C(NCC1CCC2(CCN(Cc3ccc(F)cc3)CC2)O1)c1cccc(F)c1F (stereo not given)	none
Cc1ccc2c(Cl)c(C(=O)NCc3ccncc3)sc2c1	MITF inh 70 | MITF confirm inactive | AlphaScreen intf2 inactive
Cc1ccc(S(=O)(=O)N2CCN(CC3CC=CCC3)CC2)cc1 (stereo not given)	none
COc1ccc([N+](=O)[O-])cc1NC(=O)c1ccc(F)cc1	MITF inh 57 | MITF confirm inactive | AlphaScreen intf2 inactive
CCOC(=O)C1=C(C)NC(=O)N(C(C)=O)C1c1ccc(OC(C)=O)cc1 (stereo not given)	none
CC(C)n1cnc2c(NCCO)nc(N3CCCC3CO)nc21 (stereo not given)	none
COCCN1C(=O)C2C3c4ccccc4C(c4ccccc43)C2C1=O (stereo not given)	none
COc1ccc(CN2CCC(C(=O)NC(C)C)CC2)c(OC)c1OC	MITF inh 71 | MITF confirm inactive | AlphaScreen intf2 inactive
COc1cc(CN2CCC(C(=O)N3CCCC(C)C3)CC2)cc(Br)c1O (stereo not given)	MITF inh 52 | MITF confirm inactive | AlphaScreen intf2 inactive
COc1ccccc1OCCCOc1ccc(C)cc1OC	none
COc1cccc2c(SCC(=O)N/N=C/c3ccc(O)cc3O)cc(C)nc12	none
O=[N+]([O-])c1cccc(CN2CCN(C3CC4CCC3C4)CC2)c1 (stereo not given)	MITF inh 56.7 | MITF confirm inactive | AlphaScreen intf2 inactive
c1ccc(COc2ccc(OCCn3ccnc3)cc2)cc1	MITF inh 81 | MITF confirm inactive | AlphaScreen intf2 inactive
Cc1cc(NC(=O)COC(=O)CCCCC(=O)c2[nH]c(=O)[nH]c2C)no1	MITF inh 116 | MITF confirm 112 | AlphaScreen intf2 93
COc1ccc(CN2CCN(Cc3ccc(OC)c(OC)c3)CC2)c(OC)c1	MITF inh 66 | MITF confirm inactive | AlphaScreen intf2 inactive
CC1CCCN(C(=O)C2CCN(Cc3ccccc3F)CC2)C1 (stereo not given)	MITF inh 67 | MITF confirm inactive | AlphaScreen intf2 inactive
CCOc1ccc(NC(=O)C2=C(C)NC(=O)NC2c2cccc(Cl)c2)cc1 (stereo not given)	none
O=C(Nc1ccncc1)c1ccc(C(=O)Nc2ccncc2)cc1	none
COc1ccc(NC(=O)/C=C/c2ccc(-c3cccc([N+](=O)[O-])c3)o2)cc1	none
OC(CNC1CC1)COCc1ccccc1F (stereo not given)	MITF inh 59 | MITF confirm inactive | AlphaScreen intf2 inactive
Brc1ccc(CN2CCN(Cc3cccnc3)CC2)cc1	MITF inh 84 | MITF confirm inactive | AlphaScreen intf2 inactive
CCOc1cc(/C=N\NC(=O)c2ccc(N)cc2)ccc1OCc1ccccc1	none
COC(CNC(=O)c1ccc2c(c1)N=C(C)c1ccccc1S2)OC	none
Cn1c(Cl)nc2ncn(C)c2c1=O	none
O=c1cc(-c2cccc(Br)c2)oc2ccc(O)cc12	none
CCc1ccc2nc(SCC(=O)Nc3nc(C)c(C)s3)c(C#N)cc2c1	MITF inh 84 | MITF confirm inactive | AlphaScreen intf2 56

Bioassay records: PubChem, The Scripps Research Institute Molecular Screening Center
